The full ranking holds about 33,000 sequences; the median of “E-score (-0.5 to 0.5)” is about -0.015, and the highest 2% start at about 0.3. Only a selection was taken, and the highest values are over-represented in it overall.
molecular target: T1, Abf1 (UniProt P14164); assay: PBM E-score (8-mer binding enrichment) (E-score (-0.5 to 0.5)); higher = stronger / more preferred TF binding; settings: protein concentration: 200 nM; construct: GST-full length
T1 sequence: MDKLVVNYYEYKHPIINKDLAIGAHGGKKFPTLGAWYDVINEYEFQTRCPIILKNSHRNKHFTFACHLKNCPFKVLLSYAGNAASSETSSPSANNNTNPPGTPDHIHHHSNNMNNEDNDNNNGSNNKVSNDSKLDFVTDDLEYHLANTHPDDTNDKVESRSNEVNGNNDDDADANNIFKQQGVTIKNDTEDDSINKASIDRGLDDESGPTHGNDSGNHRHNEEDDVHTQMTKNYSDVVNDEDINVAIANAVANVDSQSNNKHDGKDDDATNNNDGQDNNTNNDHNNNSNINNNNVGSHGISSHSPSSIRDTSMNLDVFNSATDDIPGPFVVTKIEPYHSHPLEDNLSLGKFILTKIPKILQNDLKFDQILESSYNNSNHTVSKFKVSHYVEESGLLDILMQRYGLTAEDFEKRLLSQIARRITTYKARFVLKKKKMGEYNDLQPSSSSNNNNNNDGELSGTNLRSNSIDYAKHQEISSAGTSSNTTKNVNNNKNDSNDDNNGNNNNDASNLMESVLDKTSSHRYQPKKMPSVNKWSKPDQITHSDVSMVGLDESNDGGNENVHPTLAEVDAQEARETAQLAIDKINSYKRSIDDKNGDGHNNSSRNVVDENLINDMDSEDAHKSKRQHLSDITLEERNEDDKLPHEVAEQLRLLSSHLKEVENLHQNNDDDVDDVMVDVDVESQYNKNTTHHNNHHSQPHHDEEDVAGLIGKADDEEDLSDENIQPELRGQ
Experimental: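 Universal 'all 10-mer' protein binding microarrays (Agilent AMADID 015681) probed with GST-tagged S. cerevisiae TFs (full-length or DBD) made by in vitro transcription/translation (PURExpress), about 100-200 nM. Bound TF was detected with fluorescent anti-GST. Each ungapped 8-mer (which stands for itself and its reverse complement) is scored by the PBM enrichment score (E-score), a modified Wilcoxon-Mann-Whitney statistic from -0.5 to +0.5, computed with the Universal PBM Analysis Suite. Scale: above 0.35 generally sequence-specific binding.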

| Sequence | PBM E-score |
| --- | --- |
| CTCGGGAA | 0.0853 |
| ATTTATTA | 0.309 |
| GCGTCGTA | 0.418 |
| ATCATAAA | 0.303 |
| AGACGACA | 0.264 |
| AACCAGAA | 0.0884 |
| ACCGTAGG | 0.0666 |
| ACCACGCT | -0.0224 |
| GTTTATTA | 0.0803 |
| ACGACCTG | 0.0542 |
| CTCATGTC | 0.0937 |
| GAAACTTC | 0.0521 |
| CGTGCACA | 0.196 |
| ATTTATCA | 0.314 |
| CTGTCACC | 0.174 |
| AACGGCGT | 0.227 |
| CATTCGCC | 0.0362 |
| ATAGTGAG | 0.069 |
| AGAATCCG | -0.0715 |
| ACTCGTAG | 0.16 |
| GTCATTTA | 0.313 |
| ATCGCGAA | 0.199 |
| ACGTAGAA | 0.108 |
| ATTTCTTA | 0.0563 |
| CACGAACA | 0.186 |

| Sequence | PBM E-score |
| --- | --- |
| CCAGACAG | -0.2 |
| GCCTAGGA | -0.178 |
| AGGGCGCC | -0.0691 |
| GCGCGCGC | 0.197 |
| TCATGACA | 0.323 |
| GTCACTTA | 0.355 |
| AGGCTTAT | -0.0827 |
| ACCGAGGT | -0.113 |
| GAACTTAC | 0.0577 |
| AGTGACAA | 0.439 |
| AGGTGATA | 0.357 |
| ATCGTAAG | 0.108 |
| ATGACCCC | -0.103 |
| AGTAGAAA | 0.168 |
| GTAGATAC | 0.0486 |
| AGTACTGA | -0.0709 |
| ATATCGTG | 0.318 |
| GAACAGTC | -0.0496 |
| AGCACGAA | 0.217 |
| AACTGCTG | -0.0316 |
| ATCACCAT | 0.254 |
| AGCACTAG | 0.0299 |
| ACGACAAT | 0.329 |
| GAATGAGC | 0.051 |
| ATCTGAAG | -0.1 |

| Sequence | PBM E-score |
| --- | --- |
| CAAGATCA | 0.16 |
| CGATACAG | -0.0796 |
| CGCCGTTA | 0.14 |
| AGTTCTTC | -0.0427 |
| ATCACGAA | 0.256 |
| CGTACAAG | 0.357 |
| AAATCATC | 0.278 |
| GTCGCGAC | 0.32 |
| AAGCCCCC | -0.352 |
| ACCCGAGT | -0.152 |
| CTAGTGAG | -0.0339 |
| GCGATATA | 0.368 |
| CGACGAAA | 0.363 |
| ACTCATCC | 0.227 |
| GGTGATAC | 0.186 |
| AAAACGAA | 0.167 |
| GGTCCCAA | -0.136 |
| CTGTGATC | 0.0861 |
| AACAAATT | 0.201 |
| CCGATACG | 0.121 |
| AGACGATC | 0.113 |
| AAGTGAGT | 0.0964 |
| AGTGATTC | 0.207 |
| TCTACGAA | 0.301 |
| GTATGACA | 0.176 |

| Sequence | PBM E-score |
| --- | --- |
| ATCGTCAT | 0.349 |
| GATCACGC | 0.366 |
| CGTCACTA | 0.374 |
| CGTAATAC | 0.303 |
| CCTGCGTC | -0.22 |
| ACGGCGCT | 0.09 |
| CTCCTCCC | -0.201 |
| ACCTGGCC | -0.0752 |
| GCCGTAAC | 0.211 |
| ATACGAAA | 0.349 |
| CTAGGAGA | -0.236 |
| GCGTGACA | 0.369 |
| ATCATCAA | 0.26 |
| TCCTACGA | 0.347 |
| AGACGTCA | 0.107 |
| ACCCGTAG | -0.248 |
| AACGCAAC | 0.0366 |
| TGGTGACA | 0.357 |
| AGATTTAG | 0.0517 |
| GTACATAA | 0.324 |
| CATCCGGG | -0.161 |
| ACGTGCAA | 0.21 |
| GATAGCCA | -0.0722 |
| CATAAGTC | -0.00466 |
| GAGTGAAA | -0.117 |

| Sequence | PBM E-score |
| --- | --- |
| CATGACAA | 0.238 |
| GGGTTACC | -0.0518 |
| ACTGGAGA | -0.174 |
| TCGTGTCA | 0.326 |
| GCAAGCGC | -0.201 |
| GAGATGAC | 0.141 |
| GAATGATC | 0.32 |
| ACCGTACT | 0.286 |
| GAAATCAC | 0.322 |
| AAAAGGCT | -0.0975 |
| AGATAAGG | 0.00618 |
| CGACGGCG | 0.171 |
| CGTGACAG | 0.319 |
| ATATATCC | 0.171 |
| CAGATCAC | 0.284 |
| ACCAAGAA | -0.00575 |
| TCAGACGA | 0.305 |
| ATACAAAA | 0.0848 |
| CCGATATC | 0.21 |
| CCGATACC | -0.101 |
| ACGTAAAT | 0.113 |
| GTTCACGA | 0.3 |
| ACCGTACC | 0.118 |
| TATTATGA | 0.0866 |
| ATGACTAA | 0.146 |

| Sequence | PBM E-score |
| --- | --- |
| CCAGAGGG | -0.267 |
| ACGCCGTC | 0.282 |
| ATACGGCC | 0.208 |
| ATTTTACG | 0.322 |
| CAGGGCCA | -0.227 |
| TAAACTCA | -0.0231 |
| CAACCTAC | -0.122 |
| AACGATCA | 0.24 |
| ATGGGGTA | -0.00916 |
| AGTACGTC | 0.125 |
| AGAAGGCG | -0.119 |
| CGAAGTGA | 0.272 |
| CTCGTACA | 0.342 |
| ACTGATCT | 0.0694 |
| CCGTACGC | 0.241 |
| AGTACAAA | 0.101 |
| TAGCGATA | 0.347 |
| CAGCGATG | -0.0769 |
| GAATGACC | 0.0136 |
| AATTTACG | 0.0813 |
| ATTATACC | 0.217 |
| GATAGGTA | 0.0863 |
| CGACACGA | 0.298 |
| AGTGATAA | 0.445 |
| ATGACAGA | 0.128 |

| Sequence | PBM E-score |
| --- | --- |
| CTACGTCA | 0.146 |
| ACTGGCCG | -0.142 |
| CGTGATAG | 0.221 |
| GCGTCCTA | -0.0099 |
| ATACAGTG | 0.011 |
| CGTAATAG | 0.112 |
| CGGTGACA | 0.399 |
| GATCGCTA | 0.157 |
| ATCTGTCA | 0.212 |
| GACGACGC | 0.3 |
| TGATATAA | 0.281 |
| CTAGCTGC | -0.114 |
| CACCGTAA | 0.101 |
| AGACGAAA | 0.296 |
| AACTGAGA | 0.0232 |
| ATGTAGGG | -0.256 |
| GAATTAAA | 0.00779 |
| CGTCGTCC | 0.307 |
| CGATGAGA | 0.19 |
| CATACGAG | 0.171 |
| AGTGATAC | 0.385 |
| CGCCGTTC | 0.331 |
| ATGTACGG | 0.241 |
| AGAGGGTC | -0.274 |
| ATGCTAAA | 0.0969 |

| Sequence | PBM E-score |
| --- | --- |
| TATTACGA | 0.311 |
| TGACATCA | 0.274 |
| CGCATCAC | 0.263 |
| AATGTCAG | -0.169 |
| TACGAATA | 0.25 |
| ACGACGAG | 0.156 |
| ACTCTGAC | -0.0634 |
| CCGCGCAC | -0.209 |
| GTTACTCA | 0.0462 |
| AGGGAAGC | -0.197 |
| AACTTAGC | 0.0723 |
| CAGACGAC | 0.191 |
| CCGTGATA | 0.283 |
| ATCGCGAG | 0.138 |
| AGCGAGAA | -0.0126 |
| CTCGTGCC | -0.0761 |
| GAAATGAA | 0.164 |
| CTATATAC | 0.364 |
| GATCCTGC | 0.0793 |
| AACGGTGA | 0.135 |
| AAGGTCGC | 0.0476 |
| AGCTACCG | -0.0848 |
| AAAGTGAA | -0.0183 |
| GATTACAC | 0.0768 |
| GGAGATAA | 0.0908 |

| Sequence | PBM E-score |
| --- | --- |
| ACCGTTTG | 0.103 |
| CCTACGAA | 0.253 |
| CTAGTGAC | 0.316 |
| GACGGCAA | 0.246 |
| GGGAGGCA | -0.284 |
| CGGCGTCA | -0.103 |
| ATCATCAC | 0.393 |
| ACGACGGA | 0.251 |
| ATAATCAC | 0.331 |
| CTCACTTA | 0.14 |
| ACAACGCC | 0.13 |
| GACGAATA | 0.232 |
| GCTGTCAC | 0.197 |
| CATGATCC | 0.00859 |
| ATGATAAT | 0.377 |
| ATTAGTGA | 0.365 |
| GCTGACAA | 0.0133 |
| CAAGCCCG | -0.172 |
| CACACGAG | 0.107 |
